For 26 compounds, inhibition results are on record in PubChem BioAssay AID1918969 (ICCB-Longwood Screening Facility, Harvard Medical School, 2023).

The inhibition is the change of the read-out against control, counted positive when it falls.

In all, about 190,000 compounds went through this assay and about 280 (0.15%) were called active. Rule as the data show it: active = inhibition above about 27% (passing the limit was not always enough); inactive = the rest. Shown is part of a subset that was picked to be rich in actives.

This assay relates to HCMV UL50-UL53 nuclear egress complex (human cytomegalovirus). The assay can be described thus: HCMV nuclear egress complex disruptors – biochemical, HTRF (AID 1918969). The following applies: HTRF UL50-UL53 interaction, normalized percent inhibition; hits give high values; concentration not given here. Background: Time-resolved FRET reads energy transfer from a long-lived donor to a nearby acceptor.
Consider `COc1ccccc1N1CCN(C(=O)Cc2csc(NC(=O)Nc3ccccc3)n2)CC1`, for which the inhibition was -7.3% (inactive).

With `Cc1nc(Nc2ccc(NC(=O)C(C)(C)C)cc2)cc(N(C)C)n1`, the inhibition was 7.9% (inactive).

As to `O=C(NCCO)c1ccc(C(=O)NCCO)cc1`, the inhibition is -13.4% (inactive).

As for `O=C(Nc1ccc2oc(-c3ccccc3Br)nc2c1)c1cccc([N+](=O)[O-])c1`, the inhibition is 7% (inactive).

As to `COc1ccc(N(Cc2nc3ccccc3s2)S(=O)(=O)c2cccs2)cc1`, the inhibition was -24.9% (inactive).

As for `CC(C)(Oc1ccc(Cl)cc1)C(=O)OCCN1CCCC1=O`, the inhibition is 16.4% (inactive).

For the compound `Cc1cc(C)c2[nH]c(=O)c(CN(C(=O)Nc3ccccc3F)C3CC3)cc2c1`, the inhibition was -21% (inactive).

`CCCCn1c(SCC(=O)N2CCCC2)nc2cn(C)nc2c1=O`: the inhibition was -19.7% (inactive).

With `CCN(C(=O)CSc1nnc(CN(c2ccc(F)cc2)S(C)(=O)=O)n1C)c1ccccc1`, the inhibition is -23.6% (inactive).

Consider `O=C(CN1CCN(S(=O)(=O)c2ccc3[nH]c(=O)[nH]c3c2)CC1)N1CCCCCC1`, for which the inhibition was -26.1% (inactive).

For the compound `Cc1cc(=O)n2[nH]c(CN(C(=O)CC(C)C)c3ccc(Cl)cc3)nc2n1`, the inhibition is -9.7% (inactive).

For the compound `Fc1cccc(Cl)c1CSc1nnc(-c2c[nH]c3ccccc23)o1`, the inhibition is 15.6% (inactive).

As to `COC(=O)c1cc(OC(=O)c2cc(OC)cc(OC)c2)cc(C(=O)OC)c1`, the inhibition was 6.8% (inactive).

Turning to `CC1CCN(C(=O)Cn2ncc3c4ccccc4n(Cc4ccccc4)c3c2=O)CC1`, the inhibition was -7.3% (inactive).

As for `Cc1ccc(Sc2c(C)[nH]n(-c3ccccc3)c2=O)cc1`, the inhibition was -26% (inactive).

On to `Cc1cc(C(=O)CSc2ccc(S(=O)(=O)N(C)C)cn2)c(C)n1-c1ncn[nH]1`, for which the inhibition was -15% (inactive).

Take `O=C(c1c(F)c(F)c(F)c(F)c1F)N(CCO)Cc1ccccc1`: the inhibition was -6.4% (inactive).

As to `CCOc1cc(/C=C2/C(=O)N(c3nn[nH]n3)N=C2C)cc(Cl)c1OCC`, the inhibition was -8.7% (inactive).

With `COC(=O)c1ccc(C)c(NS(=O)(=O)c2ccc3c(c2)c(=O)sn3C)c1`, the inhibition is -31.7% (inactive).

For the compound `CCOC(=O)c1cccc(NC(=O)c2ccc(CN3CC(=O)N4CSCC4C3=O)cc2)c1` (stereo unspecified), the inhibition is -6.4% (inactive).

`CCOC(=O)N1CCCC1C(=O)O` (stereo unspecified): the inhibition was -17.9% (inactive).

In the case of `O=C(NC1CCCC1)c1ccc(N2CCOc3ccccc32)s1`, the inhibition was 42.2% (active).

For the compound `CCCc1noc(-c2cc(S(N)(=O)=O)ccc2OC)n1`, the inhibition is 3.5% (inactive).

`N#CC(=C=[N-])c1nc2ccccc2nc1-[n+]1cccc(NC(=O)c2ccc(Br)o2)c1`: the inhibition is -17.4% (inactive).

Turning to `CCOc1cc(C=C2C(=O)NC(=O)NC2=O)ccc1OCCOc1ccc([N+](=O)[O-])cc1`, the inhibition is -8.1% (inactive).

On to `O=S(=O)(Nc1ccc(-c2ccc(N3CCCCC3)nn2)cc1)c1ccc(F)cc1F`, for which the inhibition was -38.3% (inactive).
